Residue numbers refer to the chain shown, from its start.
Experiments:
Test in all cases: PBM; 200 nM protein, PBS
Conditions in all cases: dsDNA, one strand shown
HOXB4 [1] = molecular target: HOXB4 (Homo sapiens, UniProt P17483 148-234)
HOXA4 [2] = molecular target: HOXA4 (Homo sapiens, UniProt Q00056 201-287, W262R)
HOXA4 [3] = molecular target: HOXA4 (Homo sapiens, UniProt Q00056 201-287, R217L)
HOXB4 [4] = molecular target: HOXB4 (Homo sapiens, UniProt P17483 148-234, V174I)
HOXA4 [5] = molecular target: HOXA4 (Homo sapiens, UniProt Q00056 201-287)
HOXA4 (Homo sapiens, UniProt Q00056 201-287), sequence (Q00056 201-287): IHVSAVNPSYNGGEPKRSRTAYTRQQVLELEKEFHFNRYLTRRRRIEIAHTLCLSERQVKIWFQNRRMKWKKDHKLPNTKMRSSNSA

HOXA4 [6] = molecular target: HOXA4 (Homo sapiens, UniProt Q00056 201-287, W262F)
HOXA4 (Homo sapiens, UniProt Q00056 201-287, W262F), sequence (Q00056 201-287 W262F): as the sequence (Q00056 201-287) above, with W62F counted along it

PAX4 [7] = molecular target: T1, PAX4 (Homo sapiens, UniProt O43316 9-242, R200K)
T1 sequence: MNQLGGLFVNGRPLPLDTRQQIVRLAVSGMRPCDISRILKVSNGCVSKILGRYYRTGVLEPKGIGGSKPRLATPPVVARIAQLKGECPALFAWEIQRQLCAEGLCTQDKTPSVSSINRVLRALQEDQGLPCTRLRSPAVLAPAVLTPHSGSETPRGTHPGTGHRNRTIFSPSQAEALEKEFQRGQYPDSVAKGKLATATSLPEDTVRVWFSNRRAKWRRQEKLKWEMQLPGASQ

PAX4 [8] = molecular target: T2, PAX4 (Homo sapiens, UniProt O43316 9-242)
T2 sequence: T1 sequence with K192R

MSX2 [9] = molecular target: MSX2 (Homo sapiens, UniProt P35548 130-214, R199I)
MSX2 (Homo sapiens, UniProt P35548 130-214, R199I), sequence (P35548 130-214 R199I): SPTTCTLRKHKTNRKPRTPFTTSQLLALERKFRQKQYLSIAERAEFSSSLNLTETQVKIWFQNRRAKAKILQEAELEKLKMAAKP

PAX4 [10] = molecular target: T3, PAX4 (Homo sapiens, UniProt O43316 9-242, R200Q)
T3 sequence: T1 sequence with K192Q

PAX4 [11] = molecular target: T4, PAX4 (Homo sapiens, UniProt O43316 9-242, F177V)
T4 sequence: T1 sequence with F169V, K192R

MSX2 [12] = molecular target: MSX2 (Homo sapiens, UniProt P35548 130-214)
MSX2 (Homo sapiens, UniProt P35548 130-214), sequence (P35548 130-214): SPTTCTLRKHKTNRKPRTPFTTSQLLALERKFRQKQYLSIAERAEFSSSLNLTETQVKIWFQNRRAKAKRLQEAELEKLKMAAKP

PAX4 [13] = molecular target: T5, PAX4 (Homo sapiens, UniProt O43316 9-242, F177Y)
T5 sequence: T1 sequence with F169Y, K192R

MSX2 [14] = molecular target: MSX2 (Homo sapiens, UniProt P35548 130-214, F161Y)
MSX2 (Homo sapiens, UniProt P35548 130-214, F161Y), sequence (P35548 130-214 F161Y): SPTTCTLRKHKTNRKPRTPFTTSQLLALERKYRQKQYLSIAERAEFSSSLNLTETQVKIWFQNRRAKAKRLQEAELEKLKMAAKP

PAX4 [15] = molecular target: T6, PAX4 (Homo sapiens, UniProt O43316 9-242, R227W)
T6 sequence: T1 sequence with K192R, R219W

ALX4 [16] = molecular target: ALX4 (Homo sapiens, UniProt Q9H161 200-286)
ALX4 (Homo sapiens, UniProt Q9H161 200-286), sequence (Q9H161 200-286): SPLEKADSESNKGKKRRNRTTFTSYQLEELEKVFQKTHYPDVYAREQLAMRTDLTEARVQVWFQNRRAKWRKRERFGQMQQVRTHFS

PRRX1 [17] = molecular target: PRRX1 (Homo sapiens, UniProt P54821 80-166, F113S)
PRRX1 (Homo sapiens, UniProt P54821 80-166, F113S), sequence (P54821 80-166 F113S): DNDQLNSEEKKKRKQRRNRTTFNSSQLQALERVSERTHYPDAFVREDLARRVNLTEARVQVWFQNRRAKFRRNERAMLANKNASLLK

HOXB6 = HOXB6 (Homo sapiens, UniProt P17509 132-218, K202E)
HOXB6, sequence (P17509 132-218 K202E): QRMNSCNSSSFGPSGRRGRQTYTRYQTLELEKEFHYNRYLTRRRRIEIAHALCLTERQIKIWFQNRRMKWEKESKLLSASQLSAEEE

ALX4 [18] = molecular target: ALX4 (Homo sapiens, UniProt Q9H161 200-286, Q225E)
ALX4 (Homo sapiens, UniProt Q9H161 200-286, Q225E), sequence (Q9H161 200-286 Q225E): as the sequence (Q9H161 200-286) above, with Q26E counted along it

HOXA2 [19] = molecular target: HOXA2 (Homo sapiens, UniProt O43364 129-215, R185T)
HOXA2 (Homo sapiens, UniProt O43364 129-215, R185T), sequence (O43364 129-215 R185T): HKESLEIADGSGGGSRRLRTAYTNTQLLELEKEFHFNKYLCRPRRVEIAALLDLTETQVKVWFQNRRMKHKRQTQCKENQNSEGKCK

ALX1 [20] = molecular target: ALX1 (Homo sapiens, UniProt Q15699 118-204, L144V)
ALX1 (Homo sapiens, UniProt Q15699 118-204, L144V), sequence (Q15699 118-204 L144V): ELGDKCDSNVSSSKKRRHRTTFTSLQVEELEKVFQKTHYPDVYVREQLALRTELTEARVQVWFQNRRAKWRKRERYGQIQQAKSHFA

ALX3 [21] = molecular target: ALX3 (Homo sapiens, UniProt O95076 139-225, N203Q)
ALX3 (Homo sapiens, UniProt O95076 139-225, N203Q), sequence (O95076 139-225 N203Q): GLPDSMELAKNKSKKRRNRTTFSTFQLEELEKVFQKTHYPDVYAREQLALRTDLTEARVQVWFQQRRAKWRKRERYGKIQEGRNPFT

HOXA2 [22] = molecular target: HOXA2 (Homo sapiens, UniProt O43364 129-215, R185K)
HOXA2 (Homo sapiens, UniProt O43364 129-215, R185K), sequence (O43364 129-215 R185K): as the sequence (O43364 129-215 R185T) above, with T57K counted along it

ALX1 [23] = molecular target: ALX1 (Homo sapiens, UniProt Q15699 118-204, L144R)
ALX1 (Homo sapiens, UniProt Q15699 118-204, L144R), sequence (Q15699 118-204 L144R): as the sequence (Q15699 118-204 L144V) above, with V27R counted along it

ALX3 [24] = molecular target: ALX3 (Homo sapiens, UniProt O95076 139-225)
ALX3 (Homo sapiens, UniProt O95076 139-225), sequence (O95076 139-225): as the sequence (O95076 139-225 N203Q) above, with Q65N counted along it

HESX1 = HESX1 (Homo sapiens, UniProt Q9UBX0 95-180, R109Q)
HESX1, sequence (Q9UBX0 95-180 R109Q): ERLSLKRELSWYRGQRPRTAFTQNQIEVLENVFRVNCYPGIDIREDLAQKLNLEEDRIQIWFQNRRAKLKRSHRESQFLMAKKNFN

ALX3 [25] = molecular target: ALX3 (Homo sapiens, UniProt O95076 139-225, L168Q)
ALX3 (Homo sapiens, UniProt O95076 139-225, L168Q), sequence (O95076 139-225 L168Q): as the sequence (O95076 139-225 N203Q) above, with L30Q, Q65N counted along it

ALX3 [26] = molecular target: ALX3 (Homo sapiens, UniProt O95076 139-225, L168V)
ALX3 (Homo sapiens, UniProt O95076 139-225, L168V), sequence (O95076 139-225 L168V): as the sequence (O95076 139-225 N203Q) above, with L30V, Q65N counted along it

ALX1 [27] = molecular target: ALX1 (Homo sapiens, UniProt Q15699 118-204)
ALX1 (Homo sapiens, UniProt Q15699 118-204), sequence (Q15699 118-204): as the sequence (Q15699 118-204 L144V) above, with V27L counted along it

ALX3 [28] = molecular target: ALX3 (Homo sapiens, UniProt O95076 139-225, N203S)
ALX3 (Homo sapiens, UniProt O95076 139-225, N203S), sequence (O95076 139-225 N203S): as the sequence (O95076 139-225 N203Q) above, with Q65S counted along it

PRRX1 [29] = molecular target: PRRX1 (Homo sapiens, UniProt P54821 80-166)
PRRX1 (Homo sapiens, UniProt P54821 80-166), sequence (P54821 80-166): as the sequence (P54821 80-166 F113S) above, with S34F counted along it

HOXA4 (Homo sapiens, UniProt Q00056 201-287, W262R), sequence (Q00056 201-287 W262R): as the sequence (Q00056 201-287) above, with W62R counted along it
HOXA4 (Homo sapiens, UniProt Q00056 201-287, R217L), sequence (Q00056 201-287 R217L): as the sequence (Q00056 201-287) above, with R17L counted along it
HOXB4 (Homo sapiens, UniProt P17483 148-234, V174I), sequence (P17483 148-234 V174I): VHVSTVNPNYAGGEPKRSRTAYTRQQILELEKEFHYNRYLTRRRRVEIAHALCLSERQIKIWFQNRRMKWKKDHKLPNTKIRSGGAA
HOXB4 (Homo sapiens, UniProt P17483 148-234), sequence (P17483 148-234): as the sequence (P17483 148-234 V174I) above, with I27V counted along it

## ACCCGTGG
HOXB4 [1]
  binding signal: 7.52 upbm affinity estimate (log intensity, higher = more binding, comparable within an allelic series)
HOXA4 [2]
  binding signal: 9.91 upbm affinity estimate (log intensity, higher = more binding, comparable within an allelic series)
HOXA4 [3]
  binding signal: 9.76 upbm affinity estimate (log intensity, higher = more binding, comparable within an allelic series)
HOXB4 [4]
  binding signal: 7.53 upbm affinity estimate (log intensity, higher = more binding, comparable within an allelic series)
HOXA4 [5]
  binding signal: 9.78 upbm affinity estimate (log intensity, higher = more binding, comparable within an allelic series)
HOXA4 [6]
  binding signal: 9.9 upbm affinity estimate (log intensity, higher = more binding, comparable within an allelic series)

## CGGGCTTC
HOXB4 [1]
  binding signal: 7.22 upbm affinity estimate (log intensity, higher = more binding, comparable within an allelic series)
HOXA4 [2]
  binding signal: 9.75 upbm affinity estimate (log intensity, higher = more binding, comparable within an allelic series)
PAX4 [7]
  binding signal: 9.13 upbm affinity estimate (log intensity, higher = more binding, comparable within an allelic series)
PAX4 [8]
  binding signal: 8.97 upbm affinity estimate (log intensity, higher = more binding, comparable within an allelic series)
HOXA4 [3]
  binding signal: 9.66 upbm affinity estimate (log intensity, higher = more binding, comparable within an allelic series)
HOXB4 [4]
  binding signal: 7.19 upbm affinity estimate (log intensity, higher = more binding, comparable within an allelic series)
MSX2 [9]
  binding signal: 9.39 upbm affinity estimate (log intensity, higher = more binding, comparable within an allelic series)
PAX4 [10]
  binding signal: 9.21 upbm affinity estimate (log intensity, higher = more binding, comparable within an allelic series)
PAX4 [11]
  binding signal: 9.17 upbm affinity estimate (log intensity, higher = more binding, comparable within an allelic series)
HOXA4 [5]
  binding signal: 9.6 upbm affinity estimate (log intensity, higher = more binding, comparable within an allelic series)
MSX2 [12]
  binding signal: 9.32 upbm affinity estimate (log intensity, higher = more binding, comparable within an allelic series)
PAX4 [13]
  binding signal: 9.09 upbm affinity estimate (log intensity, higher = more binding, comparable within an allelic series)
MSX2 [14]
  binding signal: 9.35 upbm affinity estimate (log intensity, higher = more binding, comparable within an allelic series)
PAX4 [15]
  binding signal: 9.24 upbm affinity estimate (log intensity, higher = more binding, comparable within an allelic series)
HOXA4 [6]
  binding signal: 9.77 upbm affinity estimate (log intensity, higher = more binding, comparable within an allelic series)

## ATTAATCA
HOXB4 [1]
  binding signal: 13.2 upbm affinity estimate (log intensity, higher = more binding, comparable within an allelic series)
HOXA4 [2]
  binding signal: 10.6 upbm affinity estimate (log intensity, higher = more binding, comparable within an allelic series)
ALX4 [16]
  binding signal: 13.7 upbm affinity estimate (log intensity, higher = more binding, comparable within an allelic series)
PAX4 [7]
  binding signal: 11.6 upbm affinity estimate (log intensity, higher = more binding, comparable within an allelic series)
PRRX1 [17]
  binding signal: 11.3 upbm affinity estimate (log intensity, higher = more binding, comparable within an allelic series)
HOXB6
  binding signal: 9.98 upbm affinity estimate (log intensity, higher = more binding, comparable within an allelic series)
ALX4 [18]
  binding signal: 12.7 upbm affinity estimate (log intensity, higher = more binding, comparable within an allelic series)
HOXA2 [19]
  binding signal: 12.6 upbm affinity estimate (log intensity, higher = more binding, comparable within an allelic series)
HOXA4 [3]
  binding signal: 12.1 upbm affinity estimate (log intensity, higher = more binding, comparable within an allelic series)
HOXB4 [4]
  binding signal: 13.9 upbm affinity estimate (log intensity, higher = more binding, comparable within an allelic series)
ALX1 [20]
  binding signal: 11.5 upbm affinity estimate (log intensity, higher = more binding, comparable within an allelic series)
ALX3 [21]
  binding signal: 8.54 upbm affinity estimate (log intensity, higher = more binding, comparable within an allelic series)
HOXA2 [22]
  binding signal: 13.3 upbm affinity estimate (log intensity, higher = more binding, comparable within an allelic series)
ALX1 [23]
  binding signal: 11.3 upbm affinity estimate (log intensity, higher = more binding, comparable within an allelic series)
HOXA4 [5]
  binding signal: 13.6 upbm affinity estimate (log intensity, higher = more binding, comparable within an allelic series)
ALX3 [24]
  binding signal: 12.3 upbm affinity estimate (log intensity, higher = more binding, comparable within an allelic series)
PAX4 [13]
  binding signal: 11 upbm affinity estimate (log intensity, higher = more binding, comparable within an allelic series)
HESX1
  binding signal: 8.96 upbm affinity estimate (log intensity, higher = more binding, comparable within an allelic series)
ALX3 [25]
  binding signal: 10.2 upbm affinity estimate (log intensity, higher = more binding, comparable within an allelic series)
ALX3 [26]
  binding signal: 9.65 upbm affinity estimate (log intensity, higher = more binding, comparable within an allelic series)
ALX1 [27]
  binding signal: 12 upbm affinity estimate (log intensity, higher = more binding, comparable within an allelic series)
HOXA4 [6]
  binding signal: 11.4 upbm affinity estimate (log intensity, higher = more binding, comparable within an allelic series)
ALX3 [28]
  binding signal: 8.61 upbm affinity estimate (log intensity, higher = more binding, comparable within an allelic series)
PRRX1 [29]
  binding signal: 13.3 upbm affinity estimate (log intensity, higher = more binding, comparable within an allelic series)

Reference: publication PMC11006913
